Records with an inconclusive call do not appear. Active and inactive are the calls of the source. Unless noted, the call rests on the fitted dose curve; in most records, active means well fitted curve in the direction sought with a large enough effect; inconclusive means small, poorly fitted or top-dose-only effect, or another doubt; inactive means no such curve, though single readings can be large; an effect the other way counts as inactive or inconclusive.
Tests used:
[1] = qHTS for Inhibitors of Cell Surface uPA Generation: Validation Assay (AID 493164);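 further: RAW 264.7 macrophage cells exposed to compound for 18 h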
Method in brief: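 Compounds are titrated over seven points (2.45 nM–38.3 uM final) onto pre-plated RAW 264.7 cells and incubated for 18 h. Retained intracellular ATP, measured with ATP-Lite, indicates blocked lethal factor entry.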

[2] = target: Peptidyl-prolyl cis-trans isomerase NIMA-interacting 1 (Homo sapiens) (UniProt Q13526); assay: qHTS Validation Assay to Find Inhibitors of Pin1 (AID 504536; active means well fitted inhibition curve with a large enough effect in the polarisation, with a control signal flat, not every such curve was filed as active; the % refers to the polarisation)
Chain of Peptidyl-prolyl cis-trans isomerase NIMA-interacting 1 (Homo sapiens) (Q13526 whole entry, looked up): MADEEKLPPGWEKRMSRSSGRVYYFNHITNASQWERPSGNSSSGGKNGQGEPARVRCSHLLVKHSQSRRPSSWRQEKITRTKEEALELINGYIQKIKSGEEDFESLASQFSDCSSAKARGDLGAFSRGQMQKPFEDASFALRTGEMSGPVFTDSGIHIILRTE
Method in brief: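 Fluorescence polarization competition: compounds (titration) displace HiFluor-488-labeled Pin1-1b peptide from Pin1 (0.3 uM final) in pH 7.5 HEPES buffer with DTT, 10 min at room temperature; %Activity normalized to no-enzyme wells, curves fitted.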

[3] = target: Phosphoglycerate kinase, glycosomal (Trypanosoma brucei brucei) (UniProt P07378); assay: qHTS Validation Assay to Find Inhibitors of Phosphoglycerate Kinase (AID 504547)
Chain of Phosphoglycerate kinase, glycosomal (Trypanosoma brucei brucei) (P07378 whole entry, looked up): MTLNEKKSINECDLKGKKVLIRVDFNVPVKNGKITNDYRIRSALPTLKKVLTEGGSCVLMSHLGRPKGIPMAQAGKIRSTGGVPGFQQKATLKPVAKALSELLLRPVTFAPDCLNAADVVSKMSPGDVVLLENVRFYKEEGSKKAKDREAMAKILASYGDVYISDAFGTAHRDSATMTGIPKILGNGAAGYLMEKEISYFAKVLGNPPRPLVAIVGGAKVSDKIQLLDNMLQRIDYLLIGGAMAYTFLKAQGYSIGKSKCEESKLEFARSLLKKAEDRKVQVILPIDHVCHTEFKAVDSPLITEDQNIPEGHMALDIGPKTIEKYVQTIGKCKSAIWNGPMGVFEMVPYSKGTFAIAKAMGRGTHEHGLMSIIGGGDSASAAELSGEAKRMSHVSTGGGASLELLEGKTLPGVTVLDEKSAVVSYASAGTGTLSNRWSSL
Method in brief: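 In TEA buffer (100mM, pH 7.6) containing 5mM MgCl2 and 0.01% Tween-20, the GAPDH-coupled PGK reaction proceeded for 60 minutes at room temperature before a single luminescence reading using Kinase-Glo Plus.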

[4] = Inducers of the Endoplasmic Reticulum Stress Response (ERSR) in human glioma: Validation (AID 504836)
Method in brief: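 Stably transfected U87-MG human glioma cells carrying a GRP78-based luminescent sensor were seeded at 1000 cells/well, pin-dosed with compounds and incubated 16 h. Luciferase reagent was then added, and end-point luminescence was read after 10 min at room temperature.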

[5] = target: Ubiquitin carboxyl-terminal hydrolase 1 (Homo sapiens) (UniProt O94782); assay: Inhibitors of USP1/UAF1: Pilot qHTS (AID 504865);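 further: rhodamine fluorescence freed from ubiquitin-rhodamine substrate followed over time; top concentration of the series differs between compounds; nearly all actives have a fitted effect of over 35% in size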
Chain of Ubiquitin carboxyl-terminal hydrolase 1 (Homo sapiens) (O94782 whole entry, looked up): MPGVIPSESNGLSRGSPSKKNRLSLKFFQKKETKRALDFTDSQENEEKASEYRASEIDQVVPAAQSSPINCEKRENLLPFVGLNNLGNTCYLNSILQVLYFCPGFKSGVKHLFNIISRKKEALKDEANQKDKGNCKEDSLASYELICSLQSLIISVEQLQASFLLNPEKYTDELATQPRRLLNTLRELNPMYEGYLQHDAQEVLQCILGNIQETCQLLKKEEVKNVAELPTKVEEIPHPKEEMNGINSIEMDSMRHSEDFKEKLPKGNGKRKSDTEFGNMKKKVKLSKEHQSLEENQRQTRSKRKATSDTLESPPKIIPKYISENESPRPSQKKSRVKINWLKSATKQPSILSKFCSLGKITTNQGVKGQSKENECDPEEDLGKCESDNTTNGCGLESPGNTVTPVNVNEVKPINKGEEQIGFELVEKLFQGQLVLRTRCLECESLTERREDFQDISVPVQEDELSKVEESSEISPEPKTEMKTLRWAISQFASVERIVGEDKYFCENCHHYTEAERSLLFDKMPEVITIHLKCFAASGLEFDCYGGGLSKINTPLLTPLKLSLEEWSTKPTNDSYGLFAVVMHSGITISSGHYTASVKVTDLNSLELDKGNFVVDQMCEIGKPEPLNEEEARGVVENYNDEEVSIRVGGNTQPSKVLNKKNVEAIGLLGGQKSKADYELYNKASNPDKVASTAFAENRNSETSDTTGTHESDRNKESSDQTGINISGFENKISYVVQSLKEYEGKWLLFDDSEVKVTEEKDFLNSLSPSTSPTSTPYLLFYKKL
Method in brief: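 Deubiquitinase activity followed as kinetic rhodamine fluorescence release from 150 nM Ub-Rho. 1 nM USP1/UAF1 with compound, after 15 min room-temperature preincubation, in HEPES pH 7.8 buffer containing TCEP, EDTA, BSA and Tween-20.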

[6] = Nrf2 qHTS screen for inhibitors: Validation (AID 493153; active means well fitted inhibition curve with a large enough effect in the main read-out, with a control signal flat, not every such curve was filed as active); details: Potency: luciferase luminescence; viability change: measured here: cytotoxicity max response
Method in brief: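 Concentration-response test in A549 ARE_Fluc reporter cells (5% FBS OPTI-MEM), compound exposure 18-24 h at 37°C, 5% CO2. Cell viability measured first by CellTiter-Fluor fluorescence; ARE-driven luciferase luminescence then measured as Nrf2 activity.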

[7] = target: phosphoglycerate mutase (Leishmania major) (UniProt Q4Q090); assay: qHTS Validation Assay to Find Inhibitors of Phosphoglycerate Mutase (AID 504548); details: Potency: inhibition qHTS;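 further: end-point luminescence from Kinase-GloPlus after the PGAM reaction; series mostly up to about 58 µM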
Chain of phosphoglycerate mutase (Leishmania major) (Q4Q090 1-553): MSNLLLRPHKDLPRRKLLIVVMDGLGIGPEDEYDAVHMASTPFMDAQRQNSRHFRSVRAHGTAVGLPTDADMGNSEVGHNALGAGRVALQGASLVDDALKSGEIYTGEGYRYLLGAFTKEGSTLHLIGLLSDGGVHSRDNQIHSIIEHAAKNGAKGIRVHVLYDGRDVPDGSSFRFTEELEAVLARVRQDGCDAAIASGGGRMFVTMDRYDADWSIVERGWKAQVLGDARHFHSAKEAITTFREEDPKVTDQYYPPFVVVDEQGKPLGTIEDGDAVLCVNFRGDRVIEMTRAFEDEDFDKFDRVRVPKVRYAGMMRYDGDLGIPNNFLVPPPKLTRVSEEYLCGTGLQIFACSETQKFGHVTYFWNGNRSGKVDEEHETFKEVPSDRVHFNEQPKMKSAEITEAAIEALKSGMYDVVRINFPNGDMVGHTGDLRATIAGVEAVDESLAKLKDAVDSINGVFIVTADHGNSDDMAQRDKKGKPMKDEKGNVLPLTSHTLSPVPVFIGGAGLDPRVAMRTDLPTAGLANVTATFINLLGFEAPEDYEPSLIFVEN
Method in brief: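 L. major PGAM (1.25nM final) was added to substrate buffer and pinned compound, incubated 45 minutes at room temperature, then Kinase-GloPlus added; luminescence read after 10 minutes. Buffer: 100 mM TEA pH 7.6, 5 mM MgCl2, 0.01% Tween-20.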

[8] = qHTS for Inhibitors of ATXN expression: Validation (AID 588378); further: nearly all actives have a fitted effect of over 75% in size; further: potency means the concentration at half of the fitted maximal effect
Method in brief: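 Luciferase luminescence (Bright-Glo) from an ATXN2-FFLuc HEK293 line after 24 h compound exposure at 37 °C, preceded by a CellTiter-Fluor fluorescence viability read. Serial dilutions of a reference ATXN2 inhibitor and a luciferase inhibitor served as controls.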

[9] = qHTS for Inhibitors of ATXN expression: Validation of Cytotoxic Assay (AID 588349); further: potency means the concentration at half of the fitted maximal effect
Method in brief: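 Cytotoxicity counter-screen: HEK293 cells exposed to compound titrations, 72 hr, 37 degrees C. Read-out is intracellular ATP (CellTiter Glo luminescence) as a viability measure.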

[10] = target: Galactokinase (Homo sapiens) (UniProt P51570); assay: qHTS Validation Assay for Inhibitors of Human Galactokinase (GALK) (AID 493189)
Chain of Galactokinase (Homo sapiens) (P51570 whole entry, looked up): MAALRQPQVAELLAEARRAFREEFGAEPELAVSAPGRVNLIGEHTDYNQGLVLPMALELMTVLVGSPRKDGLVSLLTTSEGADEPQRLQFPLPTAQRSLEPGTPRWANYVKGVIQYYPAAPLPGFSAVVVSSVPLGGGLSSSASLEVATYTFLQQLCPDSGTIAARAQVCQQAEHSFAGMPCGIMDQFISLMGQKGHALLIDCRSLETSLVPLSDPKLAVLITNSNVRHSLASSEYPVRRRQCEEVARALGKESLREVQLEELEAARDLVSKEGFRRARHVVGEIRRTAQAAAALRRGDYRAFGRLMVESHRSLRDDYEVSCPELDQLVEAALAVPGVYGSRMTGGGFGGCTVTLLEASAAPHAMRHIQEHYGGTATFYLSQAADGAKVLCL
Method in brief: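 Inhibition was measured as remaining ATP, detected by luciferase luminescence after a 1 h room-temperature reaction. Final conditions: 5 nM GALK, 100 uM galactose, 35 uM ATP, pH 8.0 HEPES buffer.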

[11] = Validation screen for small molecules that induce DNA re-replication in SW480 colon adenocarcinoma cells (AID 504364)
Method in brief: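 Read-out: total Hoechst intensity of nuclei by fluorescence scanning imager; hits raise the fraction of nuclei with elevated DNA content. Cells received compound for 48 hr at 37 C before a 40 min stain.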

[12] = target: DNA dC->dU-editing enzyme APOBEC-3G (Homo sapiens) (UniProt Q9HC16); assay: qHTS for inhibitors of Vif-A3G interactions: Validation (AID 588379)
Chain of DNA dC->dU-editing enzyme APOBEC-3G (Homo sapiens) (Q9HC16 whole entry, looked up): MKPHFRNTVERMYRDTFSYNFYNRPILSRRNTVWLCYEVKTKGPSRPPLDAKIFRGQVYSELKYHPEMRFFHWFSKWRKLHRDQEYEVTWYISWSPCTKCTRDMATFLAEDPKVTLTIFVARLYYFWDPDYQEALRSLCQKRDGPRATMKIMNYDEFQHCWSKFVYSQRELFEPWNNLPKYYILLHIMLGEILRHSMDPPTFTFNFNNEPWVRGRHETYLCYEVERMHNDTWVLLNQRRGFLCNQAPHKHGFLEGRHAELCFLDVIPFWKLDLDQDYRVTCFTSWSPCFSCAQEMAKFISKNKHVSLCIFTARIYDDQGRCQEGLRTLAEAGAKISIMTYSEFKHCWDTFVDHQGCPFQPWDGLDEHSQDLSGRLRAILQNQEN
Method in brief: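 Yellow fluorescence (Ex 488, Em 500-530) of Vif-coexpressing HeLa A3G-eYFP cells, scanned by Acumen cytometer, reports blocked A3G degradation. Cells plated at 700/well overnight at 37 deg C before compound addition, then a further overnight compound incubation at 37 deg C.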

C=CCN1CCc2cccc3c2[C@H]1Cc1ccc(O)c(O)c1-3
inactive: outcome [1] | Potency [2] | Potency [3] | outcome [4] | Potency [5]

CN1CC[C@@]2(C)c3cc(OC(=O)Nc4ccccc4)ccc3N(C)[C@@H]12
-13.9%: viability change [6]
inactive: Potency [6] | outcome [1] | Potency [2] | Potency [7] | outcome [4] | Potency [8]

C[C@H](N)Cc1cccc(C(F)(F)F)c1
inactive: outcome [1] | Potency [2] | Potency [3] | Potency [7] | outcome [4] | Potency [5] | Potency [9] | Potency [8]

COc1ccc2c(c1O)-c1cccc3c1[C@@H](C2)N(C)CC3
inactive: Potency [6] | outcome [1] | Potency [2] | Potency [3] | Potency [7] | outcome [4] | Potency [5] | Potency [8]
-4.97%: viability change [6]

CCCN1CCc2cc(O)cc3c2[C@H]1Cc1ccc(O)c(O)c1-3
inactive: outcome [1] | Potency [2] | outcome [4] | Potency [5]

O=S(=O)(O)c1cc(O)ccc1O
inactive: Potency [5]

NCC(O)c1cccc(O)c1 (configuration not stated)
inactive: Potency [5]

N#C/C(=C/c1ccc(O)c(O)c1)C(N)=S
0.144%: viability change [6]
inactive: Potency [6] | outcome [1] | Potency [2] | Potency [7] | outcome [4] | Potency [5] | Potency [8]

COc1ccc2c(c1)c(CCN1CCOCC1)c(C)n2C(=O)c1cccc(Cl)c1Cl
inactive: outcome [1] | Potency [2] | Potency [3] | Potency [7] | outcome [4]

CCCC(C)C1(CC)C(=O)NC(=O)NC1=O (configuration not stated)
inactive: Potency [5]

CC(C)(O)C1C2OC(=O)C1C1(O)CC3OC34C(=O)OC2C14C (configuration not stated)
inactive: Potency [5]

CCN1C[C@@]2(COC)C3[C@@H](OC)C4[C@@H]1C3([C@@H]1C[C@]3(O)[C@H](OC(=O)c5ccccc5)[C@@H]1[C@]4(OC(C)=O)[C@@H](O)[C@@H]3OC)[C@H](OC)C[C@H]2O
inactive: Potency [6] | outcome [1] | Potency [2] | outcome [4] | Potency [5] | Potency [9] | Potency [8]
0.88%: viability change [6]

c1ccc2sc(SNC3CCCCC3)nc2c1
inactive: Potency [5]

C=CCN1CCC23c4c5ccc(O)c4O[C@H]2C(=O)CC[C@@]3(O)C1C5 (some centres not stated)
inactive: outcome [1] | outcome [10] | Potency [11] | Potency [2] | Potency [3] | Potency [7] | outcome [4] | Potency [5] | Potency [9] | Potency [8]

CCNC(=O)[C@H]1O[C@@H](n2cnc3c(N)ncnc32)[C@H](O)[C@@H]1O
inactive: outcome [1] | Potency [2] | Potency [7] | outcome [4] | Potency [5] | Potency [9] | Potency [8]

CNC(=O)Oc1ccccc1C(=O)Nc1ccccc1
inactive: Potency [5]

S=C(S)N1CCNCC1
inactive: Potency [5]

C#CC(C)(O)CC (configuration not stated)
inactive: Potency [5]

CCCN1CCc2cccc3c2[C@H]1Cc1ccc(O)c(O)c1-3
active: Potency [9] 35.5 µM
0.172%: viability change [6]
inactive: Potency [6] | outcome [1] | Potency [2] | Potency [3] | outcome [4] | Potency [5]

CNC(C)C(O)c1ccc(O)cc1 (configuration not stated)
inactive: Potency [5]

CCCC[N+]1(C)C2CC(OC(=O)[C@H](CO)c3ccccc3)CC1C1OC12 (some centres not stated)
-6.93%: viability change [6]
inactive: Potency [6] | outcome [1] | Potency [2] | outcome [4] | Potency [5] | Potency [9] | Potency [8]

FC(F)OC(F)(F)C(F)Cl (configuration not stated)
inactive: Potency [5]

C[C@@H]1O[C@@H](O[C@H]2C[C@@H](O)[C@]3(CO)[C@@H]4C(CC[C@]3(O)C2)[C@@]2(O)CC[C@H]([C@@H]3COC(=O)C3)[C@@]2(C)C[C@H]4O)[C@H](O)[C@H](O)[C@H]1O (some centres not stated)
active: Potency [8] 1.78 µM
inactive: outcome [1] | Potency [2] | outcome [4] | Potency [5]

O[C@H]1[C@H]2[C@H](O)CCCN2C[C@H]1O
inactive: Potency [5]

O=[N+]([O-])/C=C/c1ccc2c(c1)OCO2
active: Potency [8] 10 µM
inactive: outcome [1] | Potency [2] | Potency [3] | Potency [7] | outcome [4] | Potency [5]

Cn1sc(Cl)cc1=O
inactive: Potency [5]

OC(c1ccccc1)(c1ccccc1)C1CN2CCC1CC2 (configuration not stated)
inactive: Potency [5]

C=CCC1(C(C)CCC)C(=O)N=C(S)NC1=O (configuration not stated)
inactive: Potency [5]

CCN(CC)C(=O)/C(Cl)=C(\C)OP(=O)(OC)OC
inactive: Potency [5]

C/C(=C\c1csc(C)n1)[C@@H]1C[C@@H]2O[C@]2(C)CCC[C@H](C)[C@H](O)[C@@H](C)C(=O)C(C)(C)[C@@H](O)CC(=O)O1
inactive: Potency [5]

O=c1[nH]cc(N(CCCl)CCCl)c(=O)[nH]1
inactive: Potency [5]

CC(C)[C@@]1(NC(=O)[C@@H]2C[C@@H]3c4cccc5[nH]cc(c45)C[C@H]3N(C)C2)O[C@@]2(O)[C@@H]3CCCN3C(=O)[C@H](Cc3ccccc3)N2C1=O
10.7%: viability change [6]
inactive: Potency [6] | outcome [1] | Potency [2] | Potency [3] | outcome [4] | Potency [5] | Potency [9] | outcome [12]

CC(C)(O)[C@@H]1C2OC(=O)[C@@H]1[C@]1(O)C[C@H]3O[C@]34C(=O)O[C@H]2[C@]14C (tested in a mixture with another compound)
inactive: Potency [6] | outcome [1] | Potency [2] | Potency [3] | Potency [7] | outcome [4] | Potency [5] | Potency [9] | Potency [8]
-3%: viability change [6]

CN1CCc2cc(O)cc3c2[C@H]1Cc1ccc(O)c(O)c1-3
inactive: Potency [6] | outcome [1] | Potency [2] | outcome [4] | Potency [5] | Potency [9] | Potency [8]
-1.2%: viability change [6]

N#CC1(N2CCCCC2)CCCCC1
inactive: Potency [5]

C[N+]1(C)CCCCC1COC(=O)C(O)(c1ccccc1)c1ccccc1 (configuration not stated)
inactive: Potency [5]

N#CCCN
inactive: outcome [1] | Potency [2] | Potency [7] | outcome [4] | Potency [5] | Potency [9] | Potency [8]

From PubChem BioAssay (NCATS)
